# HUVEC tox TNFa – toxic to HUVEC cells under TNF alpha stimulation | HUVEC TNFalpha-stimulated, Hoechst cell count, imaging | cell count reduction, % at 2 µM | 0.17% of 93,000 active | AID 848;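 active = cell count reduction exceeding the screen mean by over 5 SD, scaled to untreated wells per plate, cut at about 78% in these data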;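 note: cells counted after 24 h of TNF alpha exposure following the 1 h pretreatment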
# E-sel TNF inh – TNF alpha driven E-selectin expression inhibition; inhibition, % at 2 µM; HUVEC TNFa-induced E-selectin immunofluorescence, high content; 0.71% of 120,000 active;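 active = inhibition above the batch mean plus 3 SD, and confirmed as a hit on visual image review, cut at about 43% in these data; inconclusive = passes the inhibition cutoff but fails visual image review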;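 note: 0% = TNF-stimulated DMSO wells and 100% = unstimulated control wells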
# cytoskel mod – modifiers of cytoskeleton assembly. inhibition, % at 2 µM. 0.18% of 91,000 active. AID 836. HUVEC TNFa F-actin phalloidin imaging, high content;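 active = inhibition above the batch mean plus 3 SD and confirmed as a hit by visual image inspection, cut at about 30% in these data, passing the limit was not always enough; inconclusive = above the inhibition threshold but rejected on visual inspection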
# VCAM1 TNFa inh – reduces TNF alpha induced VCAM1 expression in HUVEC; HUVEC TNFa-induced VCAM-1 immunofluorescence, high-content imaging; inhibition, % at 2 µM; 0.48% of 95,000 active;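 active = inhibition above the batch mean plus 3 SD, with images confirmed as a hit by eye, cut at about 37% in these data; inconclusive = inhibition above that limit but hit not confirmed in images; inactive = inhibition not above that limit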;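 note: 0% = TNF-stimulated DMSO wells and 100% = unstimulated control wells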
# * = called active by the depositor; u = inconclusive; x = not tested or not shown. Rows were chosen to be rich in hits. Some 1% of all compounds tested hit in one or more screens of this group.
SMILES,HUVEC tox TNFa,E-sel TNF inh,cytoskel mod,VCAM1 TNFa inh
O=C(CN1CCN(c2nc(-c3ccc(F)cc3)cs2)CC1)Nc1ccc2c(c1)OCO2,13.0,x,0.6,88.0*
C=CCn1c(SCC(=O)NC)nc2sc3c(c2c1=O)CCC3,-11.4,80.4*,1.3,8.8
Cc1c(C)[n+](=O)c2c(n1[O-])CCCCC2,-2.6,-14.3,-36.4,-5.7
O=C1CC(O)(C(F)F)Oc2ccc3ccccc3c21 (stereo not given),6.6,-38.5,3.9,32.6
CC(=O)N1N=C(c2ccc(C)o2)CC1c1cccc(F)c1 (stereo not given),x,-11.9,x,x
Cc1cc(NC(=O)CSc2nc3ccccc3c(=O)n2C2CCCC2)no1,45.7,-1.5,13.7,67.7*
CCN(CC)c1ccc(NC(=O)C2CC3CCC2C3)cc1 (stereo not given),x,96.2*,x,x
Cc1nn(-c2ccccc2)c2sc(C(=O)O)cc12,x,97.0*,x,x
O=C(O)C1CCCCC1C(=O)Nc1cc(Cl)ccc1Cl (stereo not given),54.4,-34.1,36.8*,10.5
Cc1ccn2c(NC(=O)c3ccco3)c(-c3ccccc3)nc2c1,-13.3,-12.3,16.2,97.4*
Cc1ccccc1CS(=O)(=O)c1nnc([C@H](CC(C)C)NC(=O)OC(C)(C)C)o1,-16.8,98.7*,24.1,10.3
NC1=NC(=O)/C(=C/c2c(OS(=O)(=O)c3ccc(Cl)cc3)ccc3ccccc23)S1,x,-20.5,x,x
O=C(COc1ccc(Br)cc1)NCc1ccccn1,-15.8,8.3,x,2.8
CCc1ccc(-c2nc(CS(=O)CC(=O)NCc3cccnc3)c(C)o2)cc1 (stereo not given),x,-2.5,x,x
O=C(N/N=C/c1ccncc1)c1ccccc1,56.5,-2.9,-18.4,62.2*
COc1ccccc1CNC(=O)c1cn(C)c2ccc(S(=O)(=O)N3CCCC3)cc2c1=O,x,-16.4,x,x
COCCn1c(SCC(=O)c2ccc(Cl)cc2)nnc1C(C)C,-13.1,70.9*,54.5,-1.3
O=C(Nc1ccc(-n2cccc2)cc1)C1CC1,x,17.3,x,x
O=C(COc1ccc(Cl)cc1Cl)NCCCCc1ccccc1,-12.7,-62.0,8.9,-0.9
Cc1ccc(C2/C(=C(\O)c3cnn(-c4ccccc4)c3C)C(=O)C(=O)N2CCN(C)C)o1 (stereo not given),90.8*,-36.7,-10.4,39.2
COc1cc2c(=O)n(-c3ccc(C)cc3)c(=O)n(CC(=O)c3ccc4c(c3)OCO4)c2cc1OC,x,-4.6,x,x
CC(C)(C)c1cc(OC(=O)c2ccncc2)ccc1O,-2.9,92.7*,1.8,-2.2
Oc1ccc(/C=C/c2ccc3ccccc3n2)cc1,x,-11.2,x,x
COc1ccc(NC(=O)c2oc3ccccc3c2C)c(OC)c1,-14.3,-1.9,6.2,16.2
COc1ccc(O)c(CNc2ccccc2F)c1,x,-7.3,x,x
SMILES,HUVEC tox TNFa,E-sel TNF inh,cytoskel mod,VCAM1 TNFa inh
CCOC(=O)c1cnc(/N=C/N(C)C)s1,x,-12.5,x,x
CCCCCn1c(CN2CCN(Cc3ccccc3)CC2)nc2c1c(=O)n(C)c(=O)n2C,-19.8,99.8*,-5.8,11.6
COc1cc(/C=C/C(=O)N2CCN(CC(O)COc3ccccc3)CC2)cc(OC)c1OC (stereo not given),-23.4,66.4*,32.7,2.5
Cc1ccc(/C=N/n2c(=O)c(C(C)(C)C)nn3cnnc23)cc1,x,79.8*,x,x
c1ccc(Nc2ccc3c4c(cccc24)CC3)cc1,-20.3,13.9,11.6,4.3
CN(Cc1ccccc1)S(=O)(=O)c1ccc(NC(=S)NC(=O)C2CCCC2)cc1,16.5,-2.8,5.7,47.9*
Cc1oc(-c2ccc(Cl)cc2)cc1-c1nn2c(-c3ccoc3C)nnc2s1,x,-18.1,0.1,53.7*
COc1ccc(-c2cc(C(=O)Nc3cnn(Cc4ccccc4C)c3)no2)cc1OC,-20.7,77.7*,4.6,-4.3
CCOc1ccc(S(=O)(=O)NN2Cc3ccccc3C2=N)cc1,x,-26.8,x,x
COc1ccc(Br)cc1CN(C)CC(=O)Nc1cccc(S(N)(=O)=O)c1,x,4.9,x,x
COc1ccc(-c2nc(C#N)c(NCCCN(C)C)o2)cc1OC,-34.4,16.6,35.3,96.6*
CCCOc1ccc(C(=O)NCC(c2cccs2)N(C)C)cc1 (stereo not given),x,94.0*,x,x
O=C(CN1CCSCC1)N1CCc2[nH]c3ccc(Br)cc3c2C1,4.2,5.3,-17.5,61.4*
O=C(COC(=O)C1c2ccccc2Oc2ccccc21)NC1CCS(=O)(=O)C1 (stereo not given),-18.1,x,72.5*,9.4
COC(=O)N1[C@H](C)C=C[C@]1(Cc1ccccc1)C(=O)O,x,96.2*,x,x
Cc1nnc(SCC(=O)N(C)c2ccccc2)n1Cc1ccccc1,x,88.9*,x,x
S=C(NC1CCCCC1)N(CCc1ccccc1)CCc1ccccc1,x,-9.3,x,x
